An excerpt weighted towards active compounds, which were near 8.1% of everything screened.
MCF10A rerep: induces DNA re-replication in MCF 10a normal breast cells; MCF 10A DNA re-replication, Hoechst nuclear intensity, 48 h; Potency, µM (doses to about 46.1 µM), most hits filed as activators; 350,000 compounds, 2.9% hits; AID 624296; further: nearly all actives have a fitted effect of over 50% in size
KB-3-1 tox: KB-3-1 parental cell cytotoxicity; KB-3-1 viability, CellTiter-Glo ATP luminescence, 72 h; Potency, µM (doses to about 46.1 µM), hits mostly cytotoxic; 400,000 compounds, 1.4% hits; AID 1347075; further: nearly all actives have a fitted effect of over 60% in size
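Cytotoxicity measured as CellTiter-Glo luminescence after 72 h at 37 C. Compound titrations were pinned onto drug-naive KB-3-1 parental adenocarcinoma cells grown in DMEM with 10% FBS, and normalized data fitted to concentration-response curves.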
KB-V1 cytotox: KB-V1 MDR subline cytotoxicity; KB-V1 MDR cells viability, CellTiter-Glo, 72 h; Potency, µM (series often up to 46.1 µM), hits mostly cytotoxic; 400,000 compounds, 3.4% hits; AID 1347076; further: nearly all actives have a fitted effect of over 60% in size
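Luminescent ATP read-out (CellTiter-Glo, 10 min) measures survival of drug-selected KB-V1 MDR cells after 72 h, 37 degrees C compound exposure. Medium: phenol-red-free DMEM, 10% FBS. Values from fitted concentration-response curves.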
ELG1 DNA repair: blocks ELG1-dependent DNA repair in HEK293T cells; HEK293T ELG1-luciferase reporter, luminescence, 16 h; DNA damage induced by 5-fluorouridine; AID 504467; 330,000 compounds, 2.3% hits; Potency, µM (top dose mostly 46.1 µM), most hits filed as inhibitors; further: nearly all actives have a fitted effect of over 55% in size
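Overnight (16 hr) co-exposure of 2,000 cells/well to 5-fluorouridine and compound at 37 °C preceded detection. Luciferase was quantified via ONE-Glo luminescence; loss of signal denotes inhibition.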
SW480 rereplic: induces DNA re-replication in SW480 colon adenocarcinoma cells | Potency, µM (doses to about 46.1 µM), usual class: activators | AID 624297 | SW480 DNA re-replication, Hoechst DNA content imaging, 48 h | 340,000 compounds, 1.8% hits; further: nearly all actives have a fitted effect of over 55% in size
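Hoechst fluorescence of nuclei (405 nm excitation, 500-530 nm emission) measured by plate-scanning imager after 48 hr compound exposure at 37 C; re-replication scored as increased number of nuclei with elevated intensity.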
Numbers stand for hits; . = inactive; ? = inconclusive; / = not tested or not shown; ! = not confirmed by another sample; [ ] = another dose, or the depositor's remark. The call rests on the fitted dose curve; in most records, active means well fitted curve in the direction sought with a large enough effect; inconclusive means small, poorly fitted or top-dose-only effect, or another doubt; inactive means no such curve, though single readings can be large; an effect the other way counts as inactive or inconclusive.

SMILES	MCF10A rerep	KB-3-1 tox	KB-V1 cytotox	ELG1 DNA repair	SW480 rereplic
CC(=O)Nc1ccc(NC(=O)C(C)Oc2ccc(Cl)cc2Cl)cc1 (stereo not given)	.	.	.	.	?
Cc1[nH]c2ccccc2c1/C=C/c1c[nH]c2ccccc12	/	.	.	/	/
CCOC(=O)c1nn(-c2ccccc2)c2nnc(Cc3ccc(C)cc3)c(=O)n12	.	.	.	.	.
CCCCN(C)C1CCN(C(=S)Nc2cccc(OC)c2)CC1	.	.	.	.	.
CS(=O)(=O)N1CCC2CC1c1cc(-c3ccccc3)ccc12 (stereo not given)	.	.	.	/	.
COc1ccc(CN2CCN(S(=O)(=O)c3ccccc3)CC2)c(OC)c1	.	.	18µM!	.	.
COc1ccc2sc(-c3ccc(SC)cc3)c(/C=C/c3ccc(OC)c(OC)c3)c2c1	9.2µM	.	.	.	.
O=C(CN1C(=O)C2(SCC(=O)N2c2cccc(Cl)c2)c2ccccc21)NCCc1ccccc1 (stereo not given)	/	15µM	.	/	/
CCC(C(=O)NC1CCCC1)N(C(=O)Cn1nnc(-c2ccc(OC)c(OC)c2)n1)C1CCCCC1 (stereo not given)	.	.	.	?	.
COc1ccccc1N(CC(=O)N1CCCCCC1)S(C)(=O)=O	0.33µM	.	.	/	?
C=CCSc1nnc(-c2c[nH]c3ccccc23)n1CC	.	.	.	.	.
COCCNC(=O)Nc1ccc(F)cc1	.	.	?	.	.
OCCC1CN(Cc2cccs2)CCN1Cc1ccccc1 (stereo not given)	.	.	.	.	.
Cc1onc(-c2ccccc2Cl)c1C(=O)N1CCCCC1	.	.	.	.	.
COc1ccc(NC(=O)C(=O)NCCC2CCCCN2S(=O)(=O)c2ccccc2)cc1 (stereo not given)	?	4.6µM	?	?	15µM
O=C(CN1CCCC1)NC(c1ccccc1)c1ccccc1	.	.	.	.	.
CC1(C)Cc2c(sc3ncnc(NNC(=S)NCc4ccccc4)c23)CO1	3.26µM	5.17µM	?	.	3.66µM
N#Cc1c(-c2ccccc2Cl)c2c([nH]c1=O)-c1ccccc1OC2	4.11µM	.	.	.	18.4µM
CCN(CC(=O)Nc1ccc(NC(C)=O)cc1)C(=O)COc1ccc2ccccc2c1	.	.	.	.	.
Cc1sc2ncnc(SCC(=O)c3ccc4c(c3)OCCO4)c2c1-c1ccccc1	.	.	16.4µM	10.3µM	/
CCC(C)NC(=O)c1ccc2c(c1)N(Cc1cccc(Cl)c1)C(=O)c1ccccc1S2=O (stereo not given)	/	.	.	/	/
Nc1ncc(-c2ccccc2)c(-c2ccc(OCc3ccccc3)cc2O)n1	21µM	?	.	.	?
COc1ccc(Cn2nnc3c(=O)[nH]c(C4CCCN(C(=O)c5ccc(C)cc5)C4)nc32)cc1 (stereo not given)	/	.	.	/	/
CCCC(=O)Nc1cc(C)c2c(=O)oc3ccccc3c2n1	.	.	18.4µM	.	.
C[C@H](CO)N1C[C@H](C)[C@@H](CN(C)S(=O)(=O)c2cccs2)Oc2ccc(NS(=O)(=O)c3ccc(F)cc3)cc2C1=O	.	.	.	6.5µM	.
SMILES	MCF10A rerep	KB-3-1 tox	KB-V1 cytotox	ELG1 DNA repair	SW480 rereplic
CC(=O)N1N=C(c2ccc(NS(=O)(=O)c3ccccc3)cc2)CC1c1ccco1 (stereo not given)	?	?	.	.	11.6µM
COc1ccc(C(=O)c2cnc[nH]2)cc1OC	.	.	.	?	.
CCCCn1nnnc1C(c1cc2ccccc2o1)N1CCN(c2c(C)cccc2C)CC1 (stereo not given)	/	?	.	/	/
FC(F)(F)c1cnc(NNC(=S)Nc2ccc(Cl)cc2)c(Cl)c1	15µM	?	.	?	?
Cc1ccc(-n2ncc3c(N4CCN(Cc5ccccc5)CC4)ncnc32)cc1	/	.	.	/	/
O=C(O)c1cccc(CN2C(=O)SC(Nc3ccccc3)C2=O)c1 (stereo not given)	23µM	.	.	.	.
CCCOc1ccc(-c2nn(-c3ccccc3)cc2C2NC(=O)NC(C)=C2C(=O)OC)cc1 (stereo not given)	/	.	.	/	/
COc1ccc(S(=O)(=O)N2CCCCC2)cc1NC(=O)C1COc2ccccc2O1 (stereo not given)	.	.	?	18.3µM	.
COc1ccc(NC(=O)N(Cc2cccs2)Cc2cc3cc4c(cc3[nH]c2=O)OCO4)cc1	.	/	/	20.6µM	.
CCN(CC)c1ccc2c(Cl)cc(=O)oc2c1	?	.	.	.	?
